PubChem BioAssay (NCATS)
Results filed as inconclusive are left out. Entries that show only a call come without a potency. A number with no mark means an inactive call. Calls of active or inactive are those of the source. The call rests on the fitted dose curve; in most records, active means well fitted inhibition curve with a large enough effect; inconclusive means small, poorly fitted or top-dose-only effect; inactive means flat fitted curve, though single readings scatter.

Assays:
[1] = qHTS profiling for inhibitors of Plasmodium falciparum proliferation (AID 504749); further: nearly all actives have a fitted effect of over 60% in size; conditions: P. falciparum in erythrocytes, SYBR Green DNA, 72 h
Summary of the method: (§1)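 Parasite proliferation within erythrocytes, 72 h exposure. Endpoint: SYBR Green I fluorescence after overnight lysis at room temperature. Controls: 0.29 uM artemisinin, DMSO.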

3D7 = assay: as above; conditions: P. falciparum in erythrocytes, SYBR Green DNA, 72 h; series mostly up to 28.7 µM
Summary of the method: as §1

7G8 = assay: as above; conditions: P. falciparum in erythrocytes, SYBR Green DNA, 72 h; series mostly up to 28.7 µM
Summary of the method: as §1

AA1029 = assay: as above; conditions: P. falciparum in erythrocytes, SYBR Green DNA, 72 h; series mostly up to 28.7 µM
Summary of the method: as §1

[2] = at 28.7 µM (top of the series), parasite line A
[3] = at 28.7 µM (top of the series), parasite line B
[4] = at 12.8 µM (top of the series), parasite line A
[5] = at 12.8 µM (top of the series), parasite line B
Potency means the concentration at half of the fitted maximal effect.

CNc1c2c(nn1C)CCCC2
activity, negative = inhibition [1, 2]: 6.6% | activity, negative = inhibition [1, 3]: 23% | Potency (3D7): inactive | Potency (7G8): inactive | Potency (AA1029): inactive

CCOC(=O)c1cccnc1
activity, negative = inhibition [1, 2]: 7.9% | activity, negative = inhibition [1, 3]: 13.9% | Potency (3D7): inactive | Potency (7G8): inactive | Potency (AA1029): inactive

O=C1c2ccccc2S(=O)(=O)N1CCCCN1CCN(c2ncccn2)CC1
activity, negative = inhibition [1, 2]: -16.2% | activity, negative = inhibition [1, 3]: 25.9% | Potency (3D7): inactive | Potency (AA1029): inactive

N[C@@H](Cc1ccc(O)cc1)C(=O)O
activity, negative = inhibition [1, 2]: 13.6% | activity, negative = inhibition [1, 3]: 10.5% | Potency (3D7): inactive | Potency (7G8): inactive | Potency (AA1029): inactive

NS(=O)(=O)c1ccc(C(=O)O)cc1
activity, negative = inhibition [1, 2]: 18.9% | activity, negative = inhibition [1, 3]: 11.1% | Potency (3D7): inactive | Potency (7G8): inactive | Potency (AA1029): inactive

CCc1nnc(NS(=O)(=O)c2ccc(N)cc2)s1
activity, negative = inhibition [1, 2]: 10.2% | activity, negative = inhibition [1, 3]: 10.5% | Potency (3D7): inactive | Potency (7G8): inactive | Potency (AA1029): inactive

Cc1c(NC(C)C)c(=O)n(-c2ccccc2)n1C
activity, negative = inhibition [1, 2]: 8.37% | activity, negative = inhibition [1, 3]: 23.5% | Potency (3D7): inactive | Potency (7G8): inactive | Potency (AA1029): inactive

Nc1c2c(nc3c1CCC3)CCCC2
Potency (7G8): 11.2 µM (active)

O=C1CC[C@@H](C(=O)O)N1
activity, negative = inhibition [1, 2]: 0.206% | activity, negative = inhibition [1, 3]: 18.2% | Potency (3D7): inactive | Potency (AA1029): inactive

CC(=O)SC[C@@H](Cc1ccccc1)C(=O)NCC(=O)OCc1ccccc1
activity, negative = inhibition [1, 4]: -4.01% | activity, negative = inhibition [1, 5]: -5.82% | Potency (3D7): inactive | Potency (AA1029): inactive

CNCc1ccccc1
activity, negative = inhibition [1, 2]: 11.1% | activity, negative = inhibition [1, 3]: 15.3% | Potency (3D7): inactive | Potency (7G8): inactive | Potency (AA1029): inactive

CC1CCc2cc(F)cc3c(=O)c(C(=O)O)cn1c23 (centres undefined)
activity, negative = inhibition [1, 2]: -7.54% | activity, negative = inhibition [1, 3]: 6.45% | Potency (3D7): inactive | Potency (7G8): inactive | Potency (AA1029): inactive

CC(=O)Nc1ccc(OCCOCCOc2ccc(NC(C)=O)cc2)cc1
activity, negative = inhibition [1, 2]: 6.75% | activity, negative = inhibition [1, 3]: 13% | Potency (3D7): inactive | Potency (7G8): inactive | Potency (AA1029): inactive

O=C1c2ccccc2C(=O)C1c1ccc(Br)cc1
Potency (3D7): 11.2 µM (active) | Potency (7G8): 11.2 µM (active)

CCN(CC)CCOC(=O)C(c1ccccc1)c1ccccc1
activity, negative = inhibition [1, 2]: -8.73% | activity, negative = inhibition [1, 3]: -12.1% | Potency (3D7): inactive | Potency (AA1029): inactive

Nc1ccncc1N
activity, negative = inhibition [1, 2]: 9.9% | activity, negative = inhibition [1, 3]: 5.99% | Potency (3D7): inactive | Potency (7G8): inactive | Potency (AA1029): inactive

O=C(Cn1ccnc1[N+](=O)[O-])NCCO
activity, negative = inhibition [1, 2]: 4.18% | activity, negative = inhibition [1, 3]: -2.11% | Potency (3D7): inactive | Potency (7G8): inactive | Potency (AA1029): inactive

CCN(CC)S(=O)(=O)c1ccc(C(=O)O)cc1
activity, negative = inhibition [1, 2]: 7.39% | activity, negative = inhibition [1, 3]: 20.6% | Potency (3D7): inactive | Potency (7G8): inactive | Potency (AA1029): inactive

O=C(CN1CCNCC1)NC1CCCCC1
activity, negative = inhibition [1, 2]: 3.68% | activity, negative = inhibition [1, 3]: 4.23% | Potency (3D7): inactive | Potency (7G8): inactive | Potency (AA1029): inactive

O=C(O)Cc1cn(-c2ccccc2)nc1-c1ccc(Cl)cc1
activity, negative = inhibition [1, 2]: 11.4% | activity, negative = inhibition [1, 3]: 9.39% | Potency (3D7): inactive | Potency (7G8): inactive | Potency (AA1029): inactive

OCC(O)CS (centres undefined)
activity, negative = inhibition [1, 2]: 2.38% | Potency (3D7): inactive | Potency (7G8): inactive | Potency (AA1029): inactive

CC(C)CCOC(=O)c1ccc(N(C)C)cc1
activity, negative = inhibition [1, 2]: 18.9% | activity, negative = inhibition [1, 3]: 14.8% | Potency (3D7): inactive | Potency (7G8): inactive | Potency (AA1029): inactive

C[N+](C)(C)CC[N+]1(C)Cc2c(Cl)c(Cl)c(Cl)c(Cl)c2C1
activity, negative = inhibition [1, 2]: 5.09% | activity, negative = inhibition [1, 3]: 9.42% | Potency (3D7): inactive | Potency (7G8): inactive | Potency (AA1029): inactive

NC(=O)NS(=O)(=O)c1ccc(N)cc1
activity, negative = inhibition [1, 2]: -1.96% | activity, negative = inhibition [1, 3]: 15.9% | Potency (3D7): inactive | Potency (7G8): inactive | Potency (AA1029): inactive

C[C@@H]1CCC[C@H](C)N1
activity, negative = inhibition [1, 4]: 13.8% | activity, negative = inhibition [1, 5]: -5.49% | Potency (3D7): inactive | Potency (7G8): inactive | Potency (AA1029): inactive

CCCCCC(C)N (centres undefined)
activity, negative = inhibition [1, 3]: -25.4% | Potency (7G8): 10 µM (active)

CC(O)CCCCn1c(=O)c2c(ncn2C)n(C)c1=O (centres undefined)
activity, negative = inhibition [1, 2]: 9.1% | activity, negative = inhibition [1, 3]: 4.96% | Potency (3D7): inactive | Potency (7G8): inactive | Potency (AA1029): inactive

CCCCCCCCCCCCCCCCN
activity, negative = inhibition [1, 2]: 0.565% | activity, negative = inhibition [1, 3]: 3.84% | Potency (3D7): inactive | Potency (7G8): inactive | Potency (AA1029): inactive

Nc1ncnc(Nc2ccccc2)n1
activity, negative = inhibition [1, 2]: -28.4% | Potency (3D7): inactive | Potency (7G8): inactive | Potency (AA1029): inactive

Cc1cc(=O)[nH]c(=S)[nH]1
activity, negative = inhibition [1, 2]: 10.7% | activity, negative = inhibition [1, 3]: 5.6% | Potency (3D7): inactive | Potency (7G8): inactive | Potency (AA1029): inactive

Cn1c([N+](=O)[O-])cnc1COC(N)=O
activity, negative = inhibition [1, 2]: 5.14% | activity, negative = inhibition [1, 3]: 3.75% | Potency (3D7): inactive | Potency (7G8): inactive | Potency (AA1029): inactive

O=C(O)c1ccccc1C(=O)Nc1ccc(S(=O)(=O)Nc2nccs2)cc1
activity, negative = inhibition [1, 2]: 16.3% | activity, negative = inhibition [1, 3]: 12.3% | Potency (3D7): inactive | Potency (7G8): inactive | Potency (AA1029): inactive

COc1cc(C(=O)NCCCCCC(=O)O)cc(OC)c1OC
activity, negative = inhibition [1, 2]: 8.13% | activity, negative = inhibition [1, 3]: 13.6% | Potency (3D7): inactive | Potency (7G8): inactive | Potency (AA1029): inactive
